Hits are enriched below; roughly 3.1% of the tested compounds scored in any of these assays.
Tau fluor cs = counter-screen for tau fibril formation inhibitors | 280,000 tested, 0.93% active | AID 1463 | tau K18 P301L Alexa594 fluorescence, heparin fibrillization | Potency, µM (titrated, usually from 57.7 µM), for inactives: at the highest dose activity change, negative = decrease; further: nearly all actives have a fitted effect of over 55% in size
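Human tau K18 P301L (15 uM unlabeled, 0.24 uM Alexa 594-labeled) in 100 mM sodium acetate pH 7 with 20 uM heparin, 6 hr at 37 C. ThT 30 uM added, 1 hr ambient; Alexa 594 FP and total fluorescence read at 555/632 nm.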
RGS12 GoLoco inh = blocks human Gai1 binding to RGS12 GoLoco peptide, red readout; Potency, µM (series often up to 61.6 µM), without a hit: top-dose activity, negative = inhibition, most hits filed as inhibitors; AID 880; P63096; 230,000 tested, 0.44% active; Gai1:RGS12 GoLoco peptide FP, rhodamine, 10 min; active means well fitted inhibition curve with a large enough effect, not every such curve was filed as active; inactive means no such curve, though single readings can be large or run the other way; further: nearly all actives have a fitted effect of over 30% in size
Target sequence (P63096 whole entry, looked up): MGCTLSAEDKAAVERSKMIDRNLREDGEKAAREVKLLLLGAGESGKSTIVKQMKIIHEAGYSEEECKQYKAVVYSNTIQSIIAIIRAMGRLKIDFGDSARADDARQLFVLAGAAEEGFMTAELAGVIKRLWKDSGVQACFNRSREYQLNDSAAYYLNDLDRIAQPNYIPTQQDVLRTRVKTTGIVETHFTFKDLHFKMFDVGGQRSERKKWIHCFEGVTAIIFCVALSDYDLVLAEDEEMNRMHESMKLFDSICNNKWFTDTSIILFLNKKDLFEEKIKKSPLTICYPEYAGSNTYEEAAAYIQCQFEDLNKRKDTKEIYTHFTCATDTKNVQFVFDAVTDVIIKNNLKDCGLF
Tau ThT inhib = tau fibrillization inhibition (ThT binding) | P10636 | recombinant tau K18 P301L, heparin-induced fibrillization, ThT fluorescence | Potency, µM (highest dose often 57.4 µM), for inactives: top-dose activity, negative = inhibition, hits mostly inhibitors | 270,000 tested, 2.1% active | AID 1460; further: nearly all actives have a fitted effect of over 55% in size
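ThT emission at 510 nm, taken 1 hr after adding 30 uM dye, quantifies aggregates formed when 20 uM heparin acts on human tau K18 P301L for 6 hr at 37 C.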
TexasRed fluor = alters Texas Red total fluorescence, flagging assay interference; TRb/SRC2 Texas Red total fluorescence interference; Potency, µM (highest dose often 106 µM), inactives show top-dose fluorescence change, negative = quenching; 280,000 tested, 0.29% active; AID 1479; active means well fitted curve in either direction with a large enough effect; inconclusive means small, poorly fitted or top-dose-only effect
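Flags fluorescent or light-absorbing compounds by total fluorescence, S + 2P, at 555 nm excitation and 632 nm emission. Mixture: 20 nM Texas Red SRC2 peptide, 0.6 uM human TRb LBD, 1 uM T3, 5% DMSO; compound exposure 5 h at ambient temperature.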
TRb SRC2 PPI = disrupts binding of human TR beta to SRC2; TRbeta-SRC2 peptide binding, fluorescence polarization; receptor liganded with 1 µM T3; 280,000 tested, 0.065% active; P10828; Potency, µM (doses to about 106 µM), without a hit: at the highest dose activity change, negative = inhibition, hits mostly inhibitors;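 further: plate controls were bound peptide for no effect and peptide without receptor for full effect; nearly all actives have a fitted effect of over 50% in size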
Target sequence (P10828 whole entry, looked up): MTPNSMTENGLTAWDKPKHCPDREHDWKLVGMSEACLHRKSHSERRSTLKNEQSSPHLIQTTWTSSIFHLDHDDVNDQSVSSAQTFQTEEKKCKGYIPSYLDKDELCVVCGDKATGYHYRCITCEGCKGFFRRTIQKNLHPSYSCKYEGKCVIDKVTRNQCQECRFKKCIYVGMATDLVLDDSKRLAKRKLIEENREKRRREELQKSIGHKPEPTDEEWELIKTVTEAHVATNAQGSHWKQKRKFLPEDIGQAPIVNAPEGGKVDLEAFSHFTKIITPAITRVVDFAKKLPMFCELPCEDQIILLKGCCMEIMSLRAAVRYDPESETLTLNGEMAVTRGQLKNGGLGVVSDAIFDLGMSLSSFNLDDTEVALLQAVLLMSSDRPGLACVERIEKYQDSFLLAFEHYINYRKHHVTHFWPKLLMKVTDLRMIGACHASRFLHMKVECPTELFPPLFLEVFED
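Assay buffer: 20 mM Tris-HCl, 100 mM NaCl, 10% glycerol, 1 mM EDTA, 0.01% NP-40, 1 mM DTT, 1 uM T3, 5% DMSO; TRb LBD 0.6 uM, Texas Red SRC2 20 nM; FP after 5 hr.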
Tau FP inhib = blocks human tau fibril formation measured by polarization; Potency, µM (series often up to 57.7 µM), without a hit: top-dose activity, negative = inhibition, hits mostly inhibitors; K18 P301L tau heparin fibrillization, Alexa594 FP, 6 h; 280,000 tested, 0.39% active; further: nearly all actives have a fitted effect of over 55% in size
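Human K18 P301L fragment (15 uM unlabeled plus 0.24 uM Alexa 594-labeled) in 100 mM sodium acetate pH 7 with compound, aggregation induced by 20 uM heparin for 6 hr at 37 C. ThT (30 uM) added for 1 hr, then Alexa 594 FP read.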
* marks the source's active call; other numbers are inactive results; [ ] = dose if it differs, or a comment. Unless noted, the call rests on the fitted dose curve; in most records, active means well fitted curve in the direction sought with a large enough effect; inconclusive means small, poorly fitted or top-dose-only effect, or another doubt; inactive means no such curve, though single readings can be large; an effect the other way counts as inactive or inconclusive. Unless noted, on the % scale 0 is the no-effect control and ±100 the full control effect; potency means the concentration at half of the fitted maximal effect.

What do the screens show for `CCc1ccccc1NC(=O)CN1C(=O)c2cccnc2Oc2ccc(Cl)cc21`?
Tau fluor cs: -7%; Tau ThT inhib: -6%; TexasRed fluor: 14µM*[quencher]; TRb SRC2 PPI: -6%; Tau FP inhib: 4%

How did COc1ccc(OC)c(NC(=O)C2CCCN2C(=O)C2CCC(C)CC2)c1 (stereo not drawn) do in these assays?
Tau fluor cs: -9%; RGS12 GoLoco inh: 8%; Tau ThT inhib: -12%; TexasRed fluor: 4%; TRb SRC2 PPI: 8%; Tau FP inhib: 10%

Results for Nc1ccccc1C(=O)/C=C\c1ccc2c(c1)OCO2 ?
Tau fluor cs: inconclusive; Tau ThT inhib: 1.3µM*; TexasRed fluor: -1%[11.2 µM]; TRb SRC2 PPI: 0%[11.2 µM]; Tau FP inhib: 5%[11.6 µM]

What do the screens show for `O=C(O)c1ccc(N/N=C/c2ccc3nccnc3c2)cc1`?
Tau fluor cs: -19%; RGS12 GoLoco inh: 12%; Tau ThT inhib: 3.5µM*; TexasRed fluor: -28%; TRb SRC2 PPI: -6%; Tau FP inhib: -4%

What do the screens show for `CCCCCCCC/C=C\CCCCCCCCO`?
TexasRed fluor: 0%[201 µM]; TRb SRC2 PPI: 11%[201 µM]

Results for Cc1cc2c3c(c1)C(C)(c1ccccc1)CC(C)(C)N3C(=O)C21C(C#N)=C(N)OC2=C1C(=O)CC(C)(C)C2 (stereo not drawn) ?
Tau fluor cs: -12%; RGS12 GoLoco inh: 2%; Tau ThT inhib: -19%; TexasRed fluor: 1%; TRb SRC2 PPI: -25%; Tau FP inhib: 13%

What do the screens show for `Cc1ccc(NC(=O)C(=O)NCCc2csc3nc(-c4ccccc4C)nn23)cc1Cl`?
Tau fluor cs: -5%; Tau ThT inhib: 3%; TexasRed fluor: -16%; TRb SRC2 PPI: 0%; Tau FP inhib: -5%

How did O=C(N/N=C(\CC(=O)c1cccs1)C(F)(F)F)c1ccncc1 do in these assays?
Tau fluor cs: inconclusive; RGS12 GoLoco inh: 113%; Tau ThT inhib: 14µM*; TexasRed fluor: -2%; TRb SRC2 PPI: 2%; Tau FP inhib: 8%

Results for O=C(CNc1cccc2ccccc12)N/N=C/c1cccc(Oc2ccccc2)c1 ?
Tau fluor cs: 7.9µM*[quencher]; RGS12 GoLoco inh: -4%; Tau ThT inhib: inconclusive; TexasRed fluor: -2%; TRb SRC2 PPI: 7%; Tau FP inhib: inconclusive

Results for O=C(Nc1cccc(S(=O)(=O)N2CCCCC2)c1)c1ccc2ncsc2c1 ?
Tau fluor cs: 20µM*[quencher]; RGS12 GoLoco inh: 17%; TexasRed fluor: -1%; TRb SRC2 PPI: -7%; Tau FP inhib: inconclusive

What do the screens show for `CCCCCCC(=O)Nc1nc(C)c(-c2csc(Nc3cc(OC)ccc3OC)n2)s1`?
Tau fluor cs: inconclusive; RGS12 GoLoco inh: 0%; Tau ThT inhib: inconclusive; TexasRed fluor: 1%; TRb SRC2 PPI: -2%; Tau FP inhib: inconclusive

How did O=C(N/N=C/c1ccc([N+](=O)[O-])o1)c1cc2ccccc2o1 do in these assays?
Tau fluor cs: -23%; RGS12 GoLoco inh: 6%; TexasRed fluor: -1%; TRb SRC2 PPI: -2%; Tau FP inhib: 4%

How did CCCN1C(=O)S/C(=C\c2ccc(N3CCOCC3)o2)C1=O do in these assays?
Tau fluor cs: -27%; RGS12 GoLoco inh: 124%; Tau ThT inhib: 18µM*; TexasRed fluor: 0%; TRb SRC2 PPI: 4%; Tau FP inhib: -18%

Results for Cc1nnc(SCC(=O)Nc2cc(S(=O)(=O)N3CCCC3)ccc2Cl)s1 ?
Tau fluor cs: -20%; RGS12 GoLoco inh: 20%; Tau ThT inhib: -12%; TexasRed fluor: -2%; TRb SRC2 PPI: 0%; Tau FP inhib: -1%

What do the screens show for `CCNC(=O)c1cccc(S(=O)(=O)N2CCCCCC2)c1`?
Tau fluor cs: 7%; RGS12 GoLoco inh: 15%; Tau ThT inhib: 3%; TexasRed fluor: -1%; TRb SRC2 PPI: 13%; Tau FP inhib: 5%

How did COc1cccc(NC(=O)Nc2ccc(Cc3ccncc3)cc2)c1 do in these assays?
Tau fluor cs: 16µM*[quencher]; RGS12 GoLoco inh: -11%; Tau ThT inhib: -2%; TexasRed fluor: -7%; TRb SRC2 PPI: 1%; Tau FP inhib: inconclusive

Results for COc1ccc2c(C)nc(Nc3nc(C)cc(C)n3)nc2c1 ?
Tau fluor cs: -3%; RGS12 GoLoco inh: 5%; Tau ThT inhib: -11%; TexasRed fluor: -1%; TRb SRC2 PPI: -5%; Tau FP inhib: -1%

What do the screens show for `N#C/C(=C\c1cccc([N+](=O)[O-])c1)C(=O)NCC1CCCO1` (stereo not drawn)?
Tau fluor cs: -12%; RGS12 GoLoco inh: -26%; Tau ThT inhib: -2%; TexasRed fluor: -1%; TRb SRC2 PPI: 2%; Tau FP inhib: 2%

Results for CC(=O)N(/N=C1\Sc2ccccc2C1=O)c1ccccc1C ?
Tau fluor cs: -17%; RGS12 GoLoco inh: 37%; Tau ThT inhib: 11µM*; TexasRed fluor: 0%; TRb SRC2 PPI: -29%; Tau FP inhib: 6%

How did COc1ccccc1CNc1ccc(C(=O)O)cc1 do in these assays?
Tau fluor cs: 3%; RGS12 GoLoco inh: 3%; Tau ThT inhib: -3%; TexasRed fluor: 1%; TRb SRC2 PPI: -2%; Tau FP inhib: 11%

How did Cc1cccc(NC2=C/C(=N/S(=O)(=O)c3cccs3)c3ccccc3C2=O)c1 do in these assays?
Tau fluor cs: -4%; RGS12 GoLoco inh: 19%; Tau ThT inhib: 15%; TexasRed fluor: -4%; TRb SRC2 PPI: -1%; Tau FP inhib: 4%

What do the screens show for `CCCN(CCC)S(=O)(=O)c1ccc(NC(=O)c2cc(C(=O)OC)cc([N+](=O)[O-])c2)cc1`?
Tau fluor cs: 8.9µM*[quencher]; RGS12 GoLoco inh: -3%; Tau ThT inhib: -3%; TexasRed fluor: 0%; TRb SRC2 PPI: -5%; Tau FP inhib: 13%

What do the screens show for `Cc1ccccc1NC(=O)c1ccccc1NC(=O)Cc1cccc2ccccc12`?
Tau fluor cs: -25%; RGS12 GoLoco inh: 9%; Tau ThT inhib: 1%; TexasRed fluor: -4%; TRb SRC2 PPI: 0%; Tau FP inhib: -9%

Results for CCCC(CCC(=O)Nc1cccc([N+](=O)[O-])c1)C(=O)O (stereo not drawn) ?
Tau fluor cs: -13%; RGS12 GoLoco inh: 5%; Tau ThT inhib: -11%; TexasRed fluor: 1%; TRb SRC2 PPI: -5%; Tau FP inhib: -2%

What do the screens show for `O=[N+]([O-])c1c(NCCCO)cc(SCc2ccco2)c2nonc12`?
Tau fluor cs: inconclusive; RGS12 GoLoco inh: -36%; Tau ThT inhib: 7.9µM*; TexasRed fluor: -5%; TRb SRC2 PPI: -4%; Tau FP inhib: inconclusive

How did COc1ccc(OC)c2c(=S)c3ccccc3[nH]c12 do in these assays?
Tau fluor cs: 11µM*[quencher]; RGS12 GoLoco inh: 3%; Tau ThT inhib: 4µM*; TexasRed fluor: inconclusive; TRb SRC2 PPI: -4%; Tau FP inhib: 7.9µM*

Bioassay records (PubChem)
